As a reminder, the AC50 is the concentration giving half of the maximal activity seen.

Calls of active or inactive are those of the source. Rule for the calls: active = hit-call score of the fitted dose curve at least 0.9, where 1 is the maximum; inactive = score below 0.9.

Read-out in experiment [1]: C-C motif chemokine 2 (Homo sapiens) (UniProt P13500)
The experiment is described as follows: BSK_KF3CT_MCP1: BioMAP Diversity Plus: KF3CT Assay for Monocyte Chemoattractant Protein 1 (MCP1/CCL2) Biomarker Activity (AID 2283073). The conditions noted are these: primary human keratinocytes with fibroblasts; actives raise or lower the signal. The method in brief:
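Human keratinocyte plus foreskin fibroblast primary co-culture exposed to chemical for 24 h. MCP-1 levels measured by ELISA. Bidirectional curve fitting relative to DMSO negative control as baseline.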

Read-out in experiment [2]: Matrix Metallopeptidase 9 (MMP9), MMP9 (gene 4318)
As to the kind of experiment: BSK_KF3CT_MMP9: BioMAP Diversity Plus: KF3CT Assay for Matrix Metallopeptidase 9 (MMP9) Biomarker Activity (AID 2283074).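 For AC50: MMP9 protein level quantified by ELISA in the co-culture.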 The conditions noted are these: primary human keratinocytes with fibroblasts; actives raise or lower the signal. The method, boiled down: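 MMP-9 quantified by ELISA after 24 h chemical treatment of primary human skin keratinocyte/fibroblast co-cultures; gain or loss fitted against DMSO, with parallel SRB staining (0.1% SRB, 560 nm) for overt cytotoxicity.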

Read-out in experiment [3]: urokinase plasminogen activator (uPA), PLAU (gene 5328)
As to the kind of experiment: BSK_KF3CT_uPA: BioMAP Diversity Plus: KF3CT Assay for urokinase plasminogen activator (uPA) Biomarker Activity (AID 2283075). Conditions: primary human keratinocytes with fibroblasts; actives raise or lower the signal. The method, boiled down: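 ELISA read-out of uPA 24 h after dosing human skin keratinocytes co-cultured with foreskin fibroblasts. Signal change fitted both ways relative to DMSO; sulforhodamine B on parallel cultures marks overt cytotoxicity.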

Read-out in experiment [4]: CD40, CD40 (gene 958)
The experiment is described as follows: BSK_LPS_CD40: BioMAP Diversity Plus: LPS Assay for CD40 Biomarker Activity (AID 2283076). Conditions: primary human HUVEC with PBMC; actives raise or lower the signal. The method in brief:
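Primary human umbilical vein endothelial cells co-cultured with peripheral blood mononuclear cells, LPS-stimulated, were dosed with chemical and read 24 h later. CD40 levels were measured by ELISA and fitted bidirectionally against DMSO as negative control and baseline.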

Read-out in experiment [5]: E-selectin (Homo sapiens) (UniProt P16581)
As to the kind of experiment: BSK_LPS_Eselectin: BioMAP Diversity Plus: LPS Assay for Eselectin Biomarker Activity (AID 2283077). The conditions noted are these: primary human HUVEC with PBMC; actives raise or lower the signal. The method, boiled down: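 Human umbilical vein endothelial cells co-cultured with peripheral blood mononuclear cells under LPS stimulation; E-selectin measured by ELISA 24 h after chemical dosing. Activity fitted bidirectionally against DMSO as negative control and baseline.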

Read-out in experiment [6]: Interleukin-8 (IL8), CXCL8 (gene 3576)
As to the kind of experiment: BSK_LPS_IL8: BioMAP Diversity Plus: LPS Assay for Interleukin-8 (IL8) Biomarker Activity (AID 2283078). The conditions noted are these: primary human HUVEC with PBMC; actives raise or lower the signal. The method, boiled down: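 Human umbilical vein endothelial cells co-cultured with PBMC were stimulated with LPS; IL-8 levels were measured by ELISA 24 h after chemical dosing. Activity was fitted bidirectionally against DMSO as negative control and baseline.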

Read-out in experiment [7]: Interleukin-1 alpha (IL1a), IL1A (gene 3552)
As to the kind of experiment: BSK_LPS_IL1a: BioMAP Diversity Plus: LPS Assay for Interleukin-1 alpha (IL1a) Biomarker Activity (AID 2283080). The conditions noted are these: primary human HUVEC with PBMC; actives raise or lower the signal. The method, boiled down:
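Human umbilical vein endothelial cells co-cultured with peripheral blood mononuclear cells were LPS-stimulated and exposed to test chemicals for 24 h. IL-1 alpha was quantified by ELISA, with bidirectional curve fitting against DMSO as the negative control and baseline.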

Read-out in experiment [8]: Monocyte Chemoattractant Protein-1 (MCP1), CCL2 (gene 6347)
The experiment is described as follows: BSK_LPS_MCP1: BioMAP Diversity Plus: LPS Assay for Monocyte Chemoattractant Protein-1 (MCP1) Biomarker Activity (AID 2283081).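 For AC50: secreted MCP-1 protein quantified by ELISA in culture supernatant.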 Conditions: primary human HUVEC with PBMC; actives raise or lower the signal. The method in brief: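 HUVEC plus PBMC co-culture (human primary cells, LPS system) exposed to test chemical for 24 h; MCP-1 measured by ELISA. Bidirectional curve fitting against DMSO baseline; parallel SRB total-protein staining flags overt cytotoxicity.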

Experiment [9] in a line: BSK_LPS_PGE2: BioMAP Diversity Plus: LPS Assay for Prostaglandin E2 (PGE2) Biomarker Activity (AID 2283082).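 For AC50: secreted prostaglandin E2 measured by ELISA in LPS-stimulated co-culture.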 The conditions noted are these: primary human HUVEC with PBMC; actives raise or lower the signal. The method in brief:
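ELISA read-out of PGE2 from human umbilical vein endothelial cells co-cultured with peripheral blood mononuclear cells under LPS, 24 h post-dose. Gain or loss of signal scored relative to DMSO baseline.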

Read-out in experiment [10]: Macrophage colony-stimulating factor (MCSF), CSF1 (gene 1435)
The experiment is described as follows: BSK_LPS_MCSF: BioMAP Diversity Plus: LPS Assay for Macrophage colony-stimulating factor (MCSF) Biomarker Activity (AID 2283083). Conditions: primary human HUVEC with PBMC; actives raise or lower the signal. The method in brief: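 Human umbilical vein endothelial cells co-cultured with peripheral blood mononuclear cells were exposed to compound for 24 h. M-CSF levels were measured by ELISA, and bidirectional curve fitting used DMSO as the negative control and baseline.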

Read-out in experiment [11]: Tissue Factor, F3 (gene 2152)
As to the kind of experiment: BSK_LPS_TissueFactor: BioMAP Diversity Plus: LPS Assay for Tissue Factor Biomarker Activity (AID 2283084). Conditions: primary human HUVEC with PBMC; actives raise or lower the signal. The method in brief:
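Human umbilical vein endothelial cells co-cultured with peripheral blood mononuclear cells were dosed and stimulated with LPS. Cell-surface CD142 was quantified by ELISA at 24 h. Activity was fitted bidirectionally against DMSO baseline.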

Read-out in experiment [12]: Tumor necrosis factor (Homo sapiens) (UniProt P01375)
As to the kind of experiment: BSK_LPS_TNFa: BioMAP Diversity Plus: LPS Assay for Tumour Necrosis Factor alpha (TNFa) Biomarker Activity (AID 2283085).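 For AC50: TNFa protein level quantified by ELISA in the co-culture.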 The conditions noted are these: primary human HUVEC with PBMC; actives raise or lower the signal. The method, boiled down:
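HUVEC/PBMC co-culture, LPS-stimulated; 24 h post-dose; TNFa by ELISA; gain or loss of signal fitted bidirectionally vs DMSO baseline.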

Read-out in experiment [13]: Vascular cell adhesion molecule 1 (VCAM1), VCAM1 (gene 7412)
The experiment is described as follows: BSK_LPS_VCAM1: BioMAP Diversity Plus: LPS Assay for Vascular cell adhesion molecule 1 (VCAM1) Biomarker Activity (AID 2283086). Conditions: primary human HUVEC with PBMC; actives raise or lower the signal. The method, boiled down:
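ELISA read-out of VCAM-1 at 24 h post-dosing in an LPS-driven HUVEC/PBMC primary human co-culture; gain or loss of signal fitted bidirectionally against DMSO baseline. Cytotoxicity tracked in parallel cultures by SRB total-protein staining.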

Read-out in experiment [14]: CD38, CD38 (gene 952)
As to the kind of experiment: BSK_SAg_CD38: BioMAP Diversity Plus: SAg Assay for CD38 Biomarker Activity (AID 2283087). The conditions noted are these: primary human HUVEC with PBMC; actives raise or lower the signal. The method in brief:
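Measures CD38 on a human endothelial/PBMC co-culture driven by SEB and TSST-1, 24 h after compound exposure, using ELISA with fluorescence detection; DMSO defines baseline for bidirectional curve fitting.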

Read-out in experiment [15]: CD40, CD40 (gene 958)
The experiment is described as follows: BSK_SAg_CD40: BioMAP Diversity Plus: SAg Assay for CD40 Biomarker Activity (AID 2283088). Conditions: primary human HUVEC with PBMC; actives raise or lower the signal. The method, boiled down: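 Human umbilical vein endothelial cells co-cultured with PBMC; CD40 levels measured by ELISA with fluorescence read-out 24 h after chemical dosing. Gain or loss of signal fitted bidirectionally against DMSO baseline.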

Read-out in experiment [16]: CD69, CD69 (gene 969)
As to the kind of experiment: BSK_SAg_CD69: BioMAP Diversity Plus: SAg Assay for CD69 Biomarker Activity (AID 2283089).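 For AC50: cell surface CD69 protein quantified by ELISA with fluorescence detection.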 The conditions noted are these: primary human HUVEC with PBMC; actives raise or lower the signal. The method in brief:
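Primary human vascular co-culture (umbilical vein endothelium with peripheral blood mononuclear cells) exposed to test chemical for 24 h. CD69 levels quantified by fluorescence ELISA; DMSO served as negative control for bidirectional fitting.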

Read-out in experiment [17]: Monocyte Chemoattractant Protein-1 (MCP1), CCL2 (gene 6347)
As to the kind of experiment: BSK_SAg_MCP1: BioMAP Diversity Plus: SAg Assay for Monocyte Chemoattractant Protein-1 (MCP1) Biomarker Activity (AID 2283090). The conditions noted are these: primary human HUVEC with PBMC; actives raise or lower the signal. The method, boiled down:
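Values derive from bidirectional fitting of ELISA-measured MCP1 against DMSO controls. Readings were taken 24 h after dosing human vascular endothelial cells co-cultured with peripheral blood mononuclear cells under superantigen stimulation.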

Read-out in experiment [18]: E-selectin (Homo sapiens) (UniProt P16581)
As to the kind of experiment: BSK_SAg_Eselectin: BioMAP Diversity Plus: SAg Assay for Eselectin Biomarker Activity (AID 2283091). The conditions noted are these: primary human HUVEC with PBMC; actives raise or lower the signal. The method, boiled down: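 HUVEC co-cultured with PBMC, compound dosed then read at 24 h; E-selectin measured by ELISA. Activity fitted bidirectionally against DMSO as negative control and baseline.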

Read-out in experiment [19]: Monokine induced gamma interferon (MIG), CXCL9 (gene 4283)
The experiment is described as follows: BSK_SAg_MIG: BioMAP Diversity Plus: SAg Assay for Monokine induced gamma interferon (MIG) Biomarker Activity (AID 2283092). The conditions noted are these: primary human HUVEC with PBMC; actives raise or lower the signal. The method, boiled down:
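Endothelial cells and PBMC were co-cultured, exposed to test chemicals, and sampled 24 h later. MIG was measured by ELISA, and responses were fitted in both directions relative to DMSO.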

Experiment [20] in a line: BSK_LPS_SRB: Viability Assessment in the BioMAP Diversity Plus: LPS Assay (AID 2283079).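 Note: total protein by sulforhodamine B absorbance as a cytotoxicity measure; measured one day after compound addition; fitted in both directions against DMSO so loss or gain of signal counts.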 Conditions: primary human HUVEC with PBMC. The method, boiled down:
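Human umbilical vein endothelial cells co-cultured with PBMC (LPS system) were dosed for 24 h. Total protein was stained with 0.1% sulforhodamine B after 10% TCA fixation, read at 560 nm, and fitted bidirectionally against DMSO baseline.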

Sequence of E-selectin (Homo sapiens) (P16581 whole entry, looked up): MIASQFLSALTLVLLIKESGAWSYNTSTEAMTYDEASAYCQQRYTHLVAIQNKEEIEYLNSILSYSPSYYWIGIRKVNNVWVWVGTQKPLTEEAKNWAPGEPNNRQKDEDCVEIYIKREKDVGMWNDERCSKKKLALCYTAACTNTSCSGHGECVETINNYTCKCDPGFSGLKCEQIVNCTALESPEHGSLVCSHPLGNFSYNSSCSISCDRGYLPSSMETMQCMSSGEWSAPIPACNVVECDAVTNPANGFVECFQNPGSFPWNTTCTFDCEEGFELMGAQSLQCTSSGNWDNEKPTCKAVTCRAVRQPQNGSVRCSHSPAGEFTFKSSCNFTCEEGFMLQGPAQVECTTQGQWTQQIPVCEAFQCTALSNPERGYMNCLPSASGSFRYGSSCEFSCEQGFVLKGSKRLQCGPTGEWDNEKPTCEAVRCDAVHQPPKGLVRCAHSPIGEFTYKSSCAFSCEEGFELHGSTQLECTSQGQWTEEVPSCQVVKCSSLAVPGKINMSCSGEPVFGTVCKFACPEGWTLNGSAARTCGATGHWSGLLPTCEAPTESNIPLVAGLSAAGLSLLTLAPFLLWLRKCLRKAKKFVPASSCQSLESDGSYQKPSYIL
Sequence of Tumor necrosis factor (Homo sapiens) (P01375 whole entry, looked up): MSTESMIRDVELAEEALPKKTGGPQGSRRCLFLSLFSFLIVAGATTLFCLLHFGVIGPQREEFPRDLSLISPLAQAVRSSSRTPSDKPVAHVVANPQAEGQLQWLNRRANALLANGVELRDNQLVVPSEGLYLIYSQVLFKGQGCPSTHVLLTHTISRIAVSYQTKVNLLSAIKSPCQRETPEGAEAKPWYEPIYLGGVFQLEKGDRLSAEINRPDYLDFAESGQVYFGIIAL

As for `CCCOc1sc(C(=O)N2CCC(c3cc(CN)ccc3F)CC2)c(C)c1Br`, the AC50 in experiment [1] is 9.27 µM (active); in experiment [2], 5.74 µM (active); in [3] it was 10.2 µM (active); in experiment [4] it was 7.91 µM (active); in experiment [5], 11.1 µM (active); in experiment [6] it was 13.6 µM (active). The AC50 is 8.61 µM (active) in experiment [7]; 9.2 µM (active) in experiment [8]; 12.5 µM (active) in experiment [9]; 10.7 µM (active) in experiment [10]; 13.1 µM (active) in [11]; 13.4 µM (active) in experiment [12]. The AC50 in experiment [13] was 7.57 µM (active); in [14], 6.1 µM (active); in experiment [15], 9.53 µM (active); in experiment [16], 8.27 µM (active); in experiment [17], 8.39 µM (active); in [18], 6.75 µM (active). Further, the AC50 in [19] is 11.9 µM (active).
Turning to `OC1CCCCC1`, the result in experiment [1], in experiment [2], in experiment [3], in experiment [4], in [5] and in experiment [6] was inactive. Further, the outcome in experiment [20], in experiment [7], in experiment [8], in experiment [9], in experiment [10] and in [11] was inactive. Further, the outcome in [13], in experiment [14], in experiment [15], in [16], in experiment [17] and in experiment [18] was inactive. The result in experiment [19] was inactive.
`CC(C)CCCCCCOC(=O)CCCCC(=O)OCCCCCCC(C)C`: the outcome in [1], in experiment [2], in experiment [3], in experiment [4], in [5] and in experiment [6] was inactive. Also, the result in experiment [7], in experiment [8], in experiment [9], in experiment [10], in experiment [11] and in experiment [12] was inactive. Further, the result in experiment [13], in experiment [14], in experiment [15], in experiment [16], in experiment [17] and in experiment [18] was inactive. Moreover, the result in experiment [19] was inactive.
